33 molecules from PubChem BioAssay (NCATS) can be followed below.

Values joined by “and” are separate entries in the source; they are usually repeats but may differ in a detail not shown here. Equal entries are not always repeated. Results filed as inconclusive are left out. More than one record can exist for a structure, and the calls need not agree. Active and inactive are the calls of the source. The call rests on the fitted dose curve; in most records, active means well fitted cell-killing curve with a large enough effect; inconclusive means small, poorly fitted or top-dose-only effect, or effect the other way; inactive means no such curve, though single readings can be large or run the other way.
Potency means the concentration at half of the fitted maximal effect.

The nature of the test: Viability qHTS for spleen associated tyrosine kinase inhibitor (SYKi) naive MV4-11 cells (AID 1963823). Further: nearly all actives have a fitted effect of over 40% in size. Conditions: MV4-11 AML viability, CellTiter-Glo luminescence, 72 h; series mostly up to 45 µM; viability (% of control): at the top concentration. The essentials:
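qHTS, SYK inhibitor-naive MV4-11; 500 cells/well; 72 hr compound exposure, 37 C; CellTiter-Glo added, 10 min RT; luminescence read.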
For orientation: In qHTS, concentration-response curves come from the screen itself.
With `COc1cc(C(=O)NC(N)=Nc2ccc(C)c(NC(=O)c3ccc(-c4ccccc4)cc3)c2)cc(OC)c1OC`, the Potency was 14.8 µM (active). The same measure, in the same setting: the value for `COc1cc(N2CCN(C(C)=O)CC2)ccc1Nc1ncc(Cl)c(Nc2ccc(N3CCN(C(C)=O)CC3)cc2OC)n1` was 291 nM (active) and 372 nM (active). Turning to `CCCCC/C(C=O)=C\c1ccccc1`, the “viability (% of control)” value is 73.9% (inactive). Turning to `O=c1sn(-c2cccc3ccccc23)c(=O)n1Cc1ccccc1`, the Potency was 14.6 µM (active). The same measure, in the same setting: the value for `Nc1nccc2c1ncn2[C@@H]1C=C(CO)[C@@H](O)[C@H]1O` was 0.166 µM (active).

Consider `CCC(=O)O[C@H]1[C@H](O[C@@H]2[C@@H](C)[C@H](O[C@H]3C[C@@](C)(OC)[C@@H](O)[C@H](C)O3)[C@@H](C)C(=O)O[C@H](CC)[C@@](C)(O)[C@H](O)[C@@H](C)C(=O)[C@H](C)C[C@@]2(C)O)O[C@H](C)C[C@@H]1N(C)C`, for which the “viability (% of control)” value is 81.9% (inactive).

As for `Cc1nc(NC(=O)N2CCC[C@H]2C(N)=O)sc1-c1csc(C(C)(C)C)n1`, the Potency was 7.42 µM (active). With `Nc1ccc(C(=O)O)c(O)c1`, the “viability (% of control)” value was 86.9% (inactive). For the molecule `NC(=NCCCCCCN=C(N)/N=C(\N)Nc1ccc(Cl)cc1)/N=C(\N)Nc1ccc(Cl)cc1`, the Potency was 5.31 µM (active) and 1.84 µM (active). As for `CC(=O)O[C@]1(C(C)=O)CC[C@H]2[C@@H]3C=C(C)C4=CC(=O)CC[C@]4(C)[C@H]3CC[C@@]21C`, the Potency result was “inactive and 16.6 µM (active)”.

On to `OC[C@H]1O[C@@H](S[C@@H]2O[C@H](CO)[C@H](O)[C@H](n3cc(-c4cccc(F)c4)nn3)[C@H]2O)[C@H](O)[C@@H](n2cc(-c3cccc(F)c3)nn2)[C@H]1O`, for which the “viability (% of control)” value is 68.3% (inactive). Take `O=S(=O)(O)c1ccc2nc(-c3ccccc3)[nH]c2c1`: the “viability (% of control)” value is 52.1% (inactive).

For the molecule `COc1ccc(/C=C\c2cc(OC)c(OC)c(OC)c2)cc1O`, the Potency was 0.0053 µM (active). As for `CCCNC(=O)[C@H]1O[C@@H]1C(=O)N[C@H](C(=O)N1CCC[C@H]1C(=O)OC)C(C)CC` (stereo partly drawn), the Potency was 1.66 µM (active). Same read-out and setting: as for `CCc1cc(/C(C)=N/OCc2ccc(C3CCCCC3)c(C(F)(F)F)c2)ccc1CN1CC(C(=O)O)C1`, the figure is 18.6 µM (active).

Take `COc1cc2ncnc(Nc3ccc(O)c(Br)c3)c2cc1OC`: the Potency was 1.16 µM (active) and 662 nM (active). Turning to `CCC(=O)O[C@]1(C(=O)CCl)[C@@H](C)C[C@H]2[C@@H]3CCC4=CC(=O)C=C[C@]4(C)[C@@]3(F)[C@@H](O)C[C@@]21C`, the Potency was 4.73 µM (active) and 10.5 µM (active). Take `CCCCCCCC/C=C\CCCCCCCC(=O)NCc1ccc(O)c(OC)c1`: the “viability (% of control)” value is 76.5% (inactive).

Turning to `C[C@@H](Oc1cc(C(=O)Nc2ccc(C(=O)N3CCN(C)CC3)cc2)nnc1N)c1c(Cl)ccc(F)c1Cl`, the Potency was 1.66 µM (active). Turning to `CC(=O)/C=C/C=C1/C2CCC(C2)C1(C)C` (stereo not drawn), the “viability (% of control)” value is 38.7% (inactive). Regarding `CCC1=C[C@@H]2CN(C1)Cc1c([nH]c3ccccc13)[C@@](C(=O)OC)(c1cc3c(cc1OC)N(C)[C@H]1[C@@](O)(C(=O)OC)[C@H](OC(C)=O)[C@]4(CC)C=CCN5CC[C@]31[C@@H]54)C2`, the Potency is 8.4 nM (active) and 91 nM (active). In the case of `CCOC(=O)c1ccnc(CNCC(=O)N(CC)CCN(C)C)c1`, the “viability (% of control)” value is 77.7% (inactive).

As to `NNc1nnc(NN)c2ccccc12`, the “viability (% of control)” value was 72.7% (inactive).

For `CCN(CC)CCOC(=O)C1(C2CCCCC2)CCCCC1`, the “viability (% of control)” value was 74.2% (inactive). Same read-out and setting: the value for `CCCOc1ccc2c(c1)CC[C@@H]1[C@@H]2CC[C@]2(C)C(OC)CC[C@@H]12` (stereo partly drawn) was 75.4% (inactive). On to `CCCCCOc1ccccc1/C(=C\SC)n1ccnc1`, for which the Potency is 11.9 µM (active). Same read-out and setting: as for `CNS(=O)(=O)c1ccc2c(c1)/C(=C/c1[nH]c3c(c1CCCN1CCN(C)CC1)CCCC3)C(=O)N2`, the figure is 0.186 µM (active). The same measure, in the same setting: as for `CC[C@@]1(O)C(=O)OCc2c1cc1n(c2=O)Cc2c-1nc1ccccc1c2CCNC(C)C`, the figure is 0.0059 µM (active); as for `O=C(/C=C/c1ccc(Cl)cc1)N1CCC2(CC1)CN(Cc1ccc(Cl)c(Cl)c1)C(=O)O2`, 18.6 µM (active); as for `COc1ccc(Cl)c(Nc2ncnc3cc(OCC4CCN(C)CC4)c(OC)cc23)c1`, 5.25 µM (active).

For `CN(C)CCCOC1(Cc2ccccc2)CCCCCC1`, the “viability (% of control)” value was 80% (inactive). Turning to `CC1=C(c2ccc(O)cc2)[C@H](c2ccc(OCCN3CCCCC3)cc2)Oc2cc(O)ccc21`, the Potency is 8.33 µM (active). With `Cc1[nH]c(/C=C2\C(=O)Nc3ccc(F)cc32)c(C)c1C(=O)NC[C@H](O)CN1CCOCC1`, the Potency was 13 nM (active) and 26.3 nM (active).
